Bioassay records from PubChem BioAssay.
PGC1a acetyl inh: PGC1a acetylation modulation, inhibitor mode; U2OS PGC1a acetylation, AlphaScreen anti-acetyl-lysine; with virally co-expressed GCN5 acetyltransferase; inhibition, % at 15.6 µM; 0.17% of 350,000 active;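 active means every replicate shows inhibition of at least 40%; inconclusive means mean inhibition at least 40% but some replicate below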
C2C12 statin: protects C2C12 myotubes from simvastatin toxicity. ATP luminescence, 48 h; scaled: DMSO 0, geranylgeraniol control 100. 0.78% of 330,000 active. rescue of ATP level, % at 7.49 µM;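 active means mean ATP rescue above about 67%, or every replicate alone reaching that limit, limit read from the data, passing the limit was not always enough; inconclusive means no clear call, values can overlap the other calls; inactive means mean under the limit and some replicate under it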;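 further: myotubes were challenged with 10 µM simvastatin during compound exposure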
DENV2 CPE rescue: inhibitors of DENV2 cytopathic effect | DENV2-infected cells, cytopathic effect rescue, plate reader | CPE inhibition, % at 9.99 µM | 1.7% of 350,000 active | AID 651640; in the data active means CPE inhibition above about 20%, passing the limit was not always enough; inconclusive means no clear call, values can overlap the other calls; tested in BHK-21 cells
PvdQ inh: blocks Pseudomonas aeruginosa PvdQ acylase activity. purified PvdQ acylase, fluorescence plate reader. inhibition, % at 10 µM. 0.063% of 340,000 active. AID 488965; in the data active means inhibition above about 30%, passing the limit was not always enough; inconclusive means no clear call, values can overlap the other calls
miR122 inh: miR-122 inhibition in Huh7 cells; activation (reporter increase), % at 12.5 µM; 0.3% of 340,000 active; Huh7 miR-122 Renilla luciferase sensor, 48 h; neutral wells = 0, positive control = 100; AID 602342;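 active means mean replicate activation score at least 90 and every replicate individually at or above 90; inconclusive means only one of the two criteria met; inactive means neither criterion met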;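 further: higher luciferase means less miR-122 activity so hits act as miR-122 inhibitors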
Of the large screens only hits and unclear results are named; the others gave an inactive call; [ ] = another dose, or the depositor's remark. This is a sample that favours compounds with a hit; in the whole collection about 2.2% have one here.

C[C@H](CO)N1C[C@H](C)[C@@H](CN(C)Cc2ccc(C(F)(F)F)cc2)Oc2c(NS(=O)(=O)c3cccs3)cccc2C1=O	none (no result: PvdQ inh)
O=C(Nc1ccc(C(F)(F)F)cc1)N[C@@H]1CC[C@@H](CCn2cc(C3(O)CCCC3)nn2)O[C@@H]1CO	none (no result: PvdQ inh, miR122 inh)
CCOC(=O)C1=CC[C@@H](c2ccc(OC)cc2)N(S(=O)(=O)c2ccc(C)cc2)[C@H]1CC	none (no result: PvdQ inh)
C[C@H](CO)N1C[C@H](C)[C@@H](CN(C)Cc2ccc(C(F)(F)F)cc2)Oc2c(NC(=O)Nc3ccc(F)cc3)cccc2C1=O	DENV2 CPE rescue 69 (no result: PvdQ inh)
CN1CCN(C(=O)C[C@@H]2CC[C@H]3[C@@H](COC[C@@H](O)CN3Cc3cccc(Cl)c3)O2)CC1	DENV2 CPE rescue 27 (no result: PvdQ inh)
COc1ccc(S(=O)(=O)N2CCC(C(=O)N[C@H](C(=O)NCc3ccccc3)C(C)C)CC2)cc1	DENV2 CPE rescue 47 (no result: PvdQ inh)
COc1ccc(OC)c(-c2csc(CCn3nc(C)cc3C)n2)c1	none (no result: DENV2 CPE rescue)
C[C@H]1CN([C@@H](C)CO)S(=O)(=O)c2ccc(C3=CCCC3)cc2O[C@@H]1CN(C)C(=O)C1CCOCC1	none (no result: PvdQ inh)
COc1ccc(CNC(=O)[C@@H](NC(=O)C2CCN(S(=O)(=O)c3ccccc3)CC2)C(C)C)cc1	none
O=[N+]([O-])c1ccc(N2CCN(S(=O)(=O)c3ccccc3[N+](=O)[O-])CC2)cc1N1CCc2ccccc2C1	DENV2 CPE rescue 112
C[C@@H]1CN([C@H](C)CO)C(=O)c2cc(NC(=O)CCCN(C)C)ccc2O[C@@H]1CN(C)Cc1ccccc1	none (no result: PvdQ inh)
O=C(C1CCC1)N1C[C@@H]2[C@H](c3ccccc31)[C@H](CO)N2C(=O)Cc1ccccn1	none (no result: DENV2 CPE rescue, PvdQ inh)
CC(NC(=O)CN1CCN(c2cccc(Cl)c2)CC1)c1ccccc1 (centres undefined)	DENV2 CPE rescue 44
COc1ccc(COCCN2CCN(S(=O)(=O)c3ccc(C)cc3)CCC2=O)cc1	DENV2 CPE rescue 79.2 (no result: PGC1a acetyl inh, C2C12 statin, PvdQ inh, miR122 inh)
COC(=O)[C@@H]1[C@@H](CO)[C@@H]2Cn3c(ccc(-c4ccccc4F)c3=O)[C@@H]2N1C(=O)c1cnccn1	none (no result: PGC1a acetyl inh, PvdQ inh)
C[C@@H]1CCCCO[C@@H](CN(C)S(=O)(=O)c2ccc(F)cc2)[C@H](C)CN([C@H](C)CO)C(=O)c2cc(NC(=O)CCCN(C)C)ccc2O1	none (no result: C2C12 statin, PvdQ inh)
Cc1ccc(NC(=S)N2CCN(C(=O)C3CCCO3)CC2)c(C)c1 (centres undefined)	C2C12 statin 100 (no result: DENV2 CPE rescue)
C[C@H](CO)N1C[C@H](C)[C@H](CN(C)Cc2ccc(C(=O)O)cc2)OCCCC[C@H](C)Oc2ccc(NC(=O)CCCN(C)C)cc2C1=O	DENV2 CPE rescue 30 (no result: C2C12 statin, PvdQ inh)
O=C(CCn1cncn1)N1CCCC(N2CCN(c3cccc(C(F)(F)F)c3)CC2)C1 (centres undefined)	none (no result: PGC1a acetyl inh, miR122 inh)
C=CCN1Cc2ccccc2C[C@@]2(COC(c3ccc(OCCCO)cc3)=N2)C1=O	DENV2 CPE rescue 24 (no result: C2C12 statin, PvdQ inh, miR122 inh)
COc1ccc2c3c(n(C)c2c1)[C@H](CO)N(C(=O)Nc1ccccc1F)CC31CN(C)C1	DENV2 CPE rescue 86 (no result: C2C12 statin, PvdQ inh, miR122 inh)
O=C(c1ccncc1)N1C[C@H]2[C@@H](c3ccccc31)[C@@H](CO)N2C(=O)Nc1cccc(F)c1	none (no result: PvdQ inh)
CC(=O)c1cc(C#N)c(Oc2ccc(Cl)cc2Cl)nc1C	C2C12 statin 167 (no result: DENV2 CPE rescue)
COc1ccc2ccccc2c1/C=N/NC(=O)c1cccc(Br)c1	none (no result: PGC1a acetyl inh, C2C12 statin, miR122 inh)
CCCCCc1c(-c2ccccc2OC)ncn1CCc1ccccc1OC	DENV2 CPE rescue 26 (no result: PGC1a acetyl inh, C2C12 statin, PvdQ inh, miR122 inh)
O=S(=O)(c1cccs1)N1CCN(c2ccnc3cc(Cl)ccc23)CC1	DENV2 CPE rescue 64 (no result: C2C12 statin)
Cc1ccc(O)c(CNc2ccccn2)c1	C2C12 statin 112.1 (no result: DENV2 CPE rescue)
O=C(COC(=O)c1cccc(S(=O)(=O)N2CCCCCC2)c1)Nc1ccccc1C(F)(F)F	none
N#Cc1nc(COc2ccccc2)oc1N1CCCC1	none (no result: DENV2 CPE rescue)
C[C@H](CO)N1C[C@H](C)[C@@H](CN(C)CC2CC2)Oc2ccc(NC(=O)c3ccncc3)cc2CC1=O	none (no result: PvdQ inh)
O=C(c1ccc2c(c1)OCO2)N1CC[C@@H]2[C@H]1c1cc(-c3ccc(F)cc3)ccc1N[C@@H]2CO	none (no result: PvdQ inh)
COC(=O)c1[nH]c2ccc(C)cc2c1NC(=O)CN1CCN(C(=O)c2ccccc2)CC1	C2C12 statin 96.3 (no result: DENV2 CPE rescue)
Cc1ccc(OS(=O)(=O)c2ccccc2)c(/C=N/N=C2\NC(=O)C(C)S2)c1 (centres undefined)	C2C12 statin 134 (no result: DENV2 CPE rescue)
Nc1ccc2oc(-c3cccc4ccccc34)nc2c1	C2C12 statin 89 (no result: DENV2 CPE rescue)
COc1ccc2oc(C(=O)NCC3CCCO3)c(C)c2c1 (centres undefined)	none
CN(CC(=O)Nc1ccc(F)c(F)c1F)c1ncnc2sccc12	DENV2 CPE rescue 31 (no result: C2C12 statin)
COc1cccc(-c2ccc([C@H]3[C@@H](CO)N4C(=O)CN(C(=O)C5CCC5)C[C@@H]34)cc2)c1	none (no result: C2C12 statin, PvdQ inh, miR122 inh)
Cn1cnc(S(=O)(=O)N2C[C@@H](O)COC[C@H]3O[C@@H](CC(=O)NC4CCCC4)CC[C@@H]32)c1	miR122 inh 127[16.7 µM] (no result: PvdQ inh)
Cc1ccccc1OCC(=O)NNC(=O)Nc1ccc(Cl)cc1	miR122 inh 144 (no result: DENV2 CPE rescue)
CNC(=O)c1c(NC(=O)c2ccc(S(=O)(=O)N(C)c3ccccc3)cc2)sc2c1CCN(C(C)C)C2	DENV2 CPE rescue 96 (no result: PGC1a acetyl inh, C2C12 statin, PvdQ inh, miR122 inh)
CO[C@@H]1CN(C)C(=O)c2ccc(NC(=O)C3CCCCC3)cc2OC[C@@H](C)N(C)C[C@H]1C	none (no result: PGC1a acetyl inh, DENV2 CPE rescue, PvdQ inh)
O=C(CC(F)(F)F)N1C[C@@H]2[C@H](c3ccccc31)[C@@H](CO)N2C(=O)c1cccnc1	DENV2 CPE rescue 23 (no result: PvdQ inh)
C[C@H](CO)N1C[C@H](C)[C@@H](CN(C)Cc2ccc(Cl)c(Cl)c2)Oc2ccc(NS(C)(=O)=O)cc2CC1=O	C2C12 statin 92 (no result: PvdQ inh)
COc1ccc(C(=O)OCC(=O)N2CCN(C(=O)c3ccco3)CC2)cc1OC	C2C12 statin 88
Cc1cccc(NC(=S)NC(C)CCc2ccccc2)c1 (centres undefined)	DENV2 CPE rescue 45 (no result: PGC1a acetyl inh)
Cc1cc(C)nc(N(C#N)Cc2ccccc2)n1	PvdQ inh 38 (no result: DENV2 CPE rescue)
Cc1sc2nc3c4ccccc4c(NCc4ccco4)nn3c(=O)c2c1C	none (no result: C2C12 statin, DENV2 CPE rescue)
Cc1ccc(NC2C(=O)NC(=O)NC2=O)cc1	DENV2 CPE rescue 36 (no result: miR122 inh)
CSCCC(NS(=O)(=O)c1cccs1)C(=O)NCc1ccccc1 (centres undefined)	DENV2 CPE rescue 36 (no result: PGC1a acetyl inh, C2C12 statin, miR122 inh)
O=C(c1ccccn1)N1CC(=O)N2[C@@H](CO)[C@@H](c3ccc(C#Cc4ccccc4)cc3)[C@@H]2C1	none (no result: C2C12 statin, PvdQ inh, miR122 inh)
O=C(C[C@@H]1CC[C@H]2[C@@H](COC[C@@H](O)CN2Cc2cccc(Cl)c2)O1)N1CCOCC1	DENV2 CPE rescue 90 (no result: PvdQ inh)
COc1ccccc1-n1cnc2cc(NCc3ccccc3O)ccc21	none
C[C@@H]1CCCCO[C@H](CN(C)C(=O)CCC(F)(F)F)[C@@H](C)CN([C@@H](C)CO)C(=O)c2cc(N(C)C)ccc2O1	none (no result: PvdQ inh)
O=C(C(c1ccccc1)C(O)c1ccccc1)N1CCOCC1 (centres undefined)	none (no result: miR122 inh)
